Screening data from PubChem.
A selection: hits, their analogues and other compounds. The true share with any hit is near 9.3%.
Sm TGR block = qHTS Assay for the Inhibitors of Schistosoma Mansoni Peroxiredoxins; purified TGR, DTNB reduction, TNB absorbance 405 nm; Schistosoma mansoni thioredoxin glutathione reductase (TGR), Q962Y6; Potency, µM (doses to about 114 µM), hits mostly inhibitors; 360,000 tested, 3% active; note: nearly all actives have a fitted effect of over 60% in size
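First, TGR (20 nM dispensed) and NADPH were mixed with compound. Second, a 15 min room-temperature incubation followed. Third, further NADPH and then DTNB were added to start the reaction. Finally, TNB absorbance was monitored kinetically.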
HCV inh = qHTS Assay for Inhibitors of Hepatitis C Virus (HCV) | Huh7.5.1 HCVcc-Cre infection, luciferase reporter, 44 h | 340,000 tested, 3.4% active | AID 651820, 2012 | Potency, µM (doses to about 41.8 µM), hits mostly inhibitors
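After 44 h co-culture of compound, cells and HCVcc-Cre (~0.5 moi), substrate is added for 15 min at room temperature and luciferase measured over 15 sec. Cells were seeded at 1,000/well and pre-cultured 4 h.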
VACV mCherry inh = qHTS for Stage-Specific Inhibitors of Vaccinia Orthopoxvirus: mCherry Reporter Primary qHTS; Vaccinia virus mCherry reporter infection, fluorescence; Potency, µM (top dose mostly 36.5 µM), usual class: inhibitors; 310,000 tested, 0.63% active; AID 720579, 2013; calls by dose curve; tested in A549 cells; note: nearly all actives have a fitted effect of over 35% in size
FMDV antiviral = High Throughput Screening for Foot and Mouth Disease Virus Antivirals. Potency, µM (highest dose often 57.9 µM), usual class: inhibitors. 410,000 tested, 1.2% active. FMDV antiviral cell-based qHTS; calls by dose curve; tested in HEK293T cells; note: read-out not given here; nearly all actives have a fitted effect of over 45% in size
VACV Venus inh = qHTS for Stage-Specific Inhibitors of Vaccinia Orthopoxvirus: Venus Reporter Primary qHTS; 330,000 tested, 0.46% active; Potency, µM (titrated, usually from 36.5 µM), actives largely listed as inhibitors; AID 720580, 2013; Vaccinia virus Venus reporter expression, fluorescence; calls by dose curve; tested in A549 cells; note: nearly all actives have a fitted effect of over 30% in size
HCMV inh = qHTS Assay for inhibitors of the human cytomegalovirus (HCMV); HFF cells, HCMV-luciferase reporter, 72 h; stronger effect = lower value; activity change, negative = inhibition, % at 57.5 µM; 410,000 tested, 4.5% active; AID 1259415, 2018; in the data active = activity change below about -60%; inconclusive = no clear call, values can overlap the other calls; inactive = above about -39%
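Inhibition of viral replication was scored as loss of reporter luminescence in HFFs infected with HCMV-luciferase (MOI 1 PFU/cell) for 72 h; compounds tested at 2 doses, normalized to buffer and Salinomycin controls.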
A number is an active result; i = inactive; ? = inconclusive; nt = not tested or not shown; [ ] = remark or other dose. Unless noted, calls come from the whole dose curve; as a rule, active = well fitted curve in the direction sought with a large enough effect; inconclusive = small, poorly fitted or top-dose-only effect, or another doubt; inactive = no such curve, though single readings can be large; an effect the other way counts as inactive or inconclusive.

SMILES | Sm TGR block | HCV inh | VACV mCherry inh | FMDV antiviral | VACV Venus inh | HCMV inh
O=C(CSc1cc(Cl)ccc1Cl)NC1CCCc2ccccc21 (configuration not stated) | i | ? | i | i | ? | ?
O=C(N[C@@H]1CC[C@H](CCn2cc(-c3ccccn3)nn2)O[C@@H]1CO)c1ccncc1 | nt | nt | i | i | i | i
COc1ccc(Cl)cc1NC(=O)CC(C)=O | i | i | nt | i | i | i
Cc1ccc(NC(=O)c2ccc(NCCCN3CCC(C)CC3)c([N+](=O)[O-])c2)cc1F | i | ? | i | i | i | i
Cc1noc(C)c1CSCC(=O)N(C)CC(=O)Nc1ccc(F)c(F)c1F | i | i | i | i | i | i
O=C(C[n+]1cccc(Br)c1)c1ccc(-c2ccccc2)cc1 | i | ? | i | i | i | -74
Cn1ncc2c(Nc3cccc(Cl)c3)nc(Nc3cccc(Cl)c3)nc21 | i | ? | ? | i | i | -66.3
CCn1cc([N+](=O)[O-])c(C(=O)Nc2c(C)nn(Cc3c(F)c(F)c(F)c(F)c3F)c2C)n1 | i | ? | nt | i | nt | i
COc1ccc(NC(=O)[C@@H]2CC=C[C@@H]3CCN(Cc4ccc(Cl)c(Cl)c4)C(=O)[C@@H]32)cc1 | nt | 0.56µM | i | i | ? | ?
O=C(C1CCC1)N1CCc2cc(S(=O)(=O)Nc3ccc4c(c3)OCO4)ccc21 | i | ? | ? | i | ? | -72.0
COc1ccc(-c2sc3cc4c(cc3c2-c2ccc(OCCN3CCOCC3)cc2)OCO4)cc1 | nt | i | i | i | i | i
CCN(c1ccccc1)S(=O)(=O)c1ccc(C(=O)Nc2ccncc2)cc1 | i | ? | i | 25.1µM | i | i
CS(=O)(=O)c1ccc(CNC(=O)C2(C(F)(F)F)CC(CCCO)CCCO2)cc1 (configuration not stated) | nt | ? | 11.2µM | i | ? | -66.6
O=C(C1=C[C@@H]2[C@H]3C(=O)N(c4ccc(Cl)cc4)C(=O)[C@H]3[C@@H](C(=O)c3ccc(Cl)cc3)N2C=C1)c1ccccc1 | 14.1µM | i | i | i | i | i
Cc1cccc(Nc2nc(N)c([N+](=O)[O-])c(NCc3ccccc3)n2)c1 | i | ? | ? | i | ? | -94.2
O=C(Cc1ncc(C(F)(F)F)cc1Cl)NCc1cccnc1 | i | i | nt | i | nt | i
CCOC(=O)C1(Cc2ccccc2C)CCCN(C(=O)c2ccnn2C)C1 (configuration not stated) | i | i | i | i | i | i
CC(C)(C)OC(=O)NCCCC(CCCNC(=O)OC(C)(C)C)C(=O)O | i | i | i | i | i | i
CC1(c2ccccc2Cl)NC(=O)N(CC(=O)NCCC2=CCCCC2)C1=O (configuration not stated) | i | i | i | i | i | i
COc1ccccc1S(=O)(=O)N(C)C[C@H]1Oc2cc(Br)ccc2S(=O)(=O)N([C@@H](C)CO)C[C@H]1C | nt | nt | i | i | i | i
Oc1ccc(CNc2ccccc2F)c2cccnc12 | 0.112µM | 11.2µM | 10µM | i | 10µM | -89.2
N#Cc1ccc(N2C(=O)[C@@H]3C(C(=O)c4cnccn4)=NN[C@@H]3C2=O)cc1 | 8.9µM | i | i | ? | i | i
CN1/C(=C\C(=O)c2cccnc2)C(C)(C)c2ccccc21 | i | i | i | i | i | i
Cc1ccc(NC(=O)C2CC(=O)Nc3ncnn32)cc1Cl (configuration not stated) | i | i | i | i | i | i
Cc1ccc(C(O)c2ncc(-c3cccc(F)c3)[nH]2)cc1 (configuration not stated) | nt | nt | i | i | i | i
SMILES | Sm TGR block | HCV inh | VACV mCherry inh | FMDV antiviral | VACV Venus inh | HCMV inh
Cc1ccccc1Cc1c(C)nc2nc(SCC(=O)NCc3ccco3)nn2c1C | 25.1µM | ? | ? | i | ? | i
CC(C)(C)C1=C(C#N)C(c2cc3c(cc2Br)OCO3)C(C#N)=C(N)O1 (configuration not stated) | 2.8µM | i | nt | i | ? | i
Clc1ccc(CSc2ccc(-c3ccco3)nn2)cc1 | 28µM | i | i | i | i | i
CCOC(=O)C1=C(CSc2nc3c(cc2C#N)CN(C)CC3)OC(N)=C(C#N)C1c1ccc(Cl)cc1 (configuration not stated) | i | 13µM | nt | i | i | i
Cc1ccc(NC(=O)C2CC(=O)Nc3ncnn32)c(C)c1 (configuration not stated) | 56µM | i | i[7.34 µM] | i | i[7.34 µM] | i
COCCNC(=O)C(C#N)c1nc2ccccc2nc1N1CCCCCC1 (configuration not stated) | i | i | i | i | i | i
CCOc1ccc(NC(=O)C2CCN(S(=O)(=O)c3cccs3)CC2)cc1 | i | ? | i | ? | ? | i
COC(=O)[C@@H]1C[C@H]2CC[C@H](O)C[C@H]2N1Cc1ccc(C(F)(F)F)cc1 | i | i | i | i | i | i
COc1cc(/C=N/NC(=O)c2cccc(NC(=O)c3ccccc3)c2)ccc1O | i | i | ? | i | i | -82
O=C(Nc1cccc(Cl)c1)c1ccc(NCCCN2CCOCC2)c([N+](=O)[O-])c1 | i | 10µM | i[1.46 µM] | ? | ? | ?
COc1cc(C(C(=O)NC(C)(C)C)N(C(=O)CNC(=O)c2cccs2)c2ccc(C(C)C)cc2)cc(OC)c1OC (configuration not stated) | i | i | i | nt | i | i
CCOC(=O)N1CCN(C(=O)c2ccc(NS(=O)(=O)c3ccc(C)cc3)cc2)CC1 | i | nt | i | i | i | -76
COC(=O)c1ccc(CO/N=C/c2cccc([N+](=O)[O-])c2)cc1 | i | i | i | i | i | i
CC(=O)Nc1cccc(/C(C)=N/NC(=O)c2ccc(O)cc2)c1 | i | i | i | i | i | i
c1cc(-c2sc(-c3ccncc3)c(-c3ccncc3)c2-c2ccncc2)ccn1 | i | i | i | i | i | -78.9
CCOC(=O)C1(CCOc2ccccc2)CCN(Cc2ccc(OC)c(O)c2)CC1 | i | ? | nt | ? | nt | i
Cc1sc2nc(C3CC3)nc(SCC(=O)NCc3ccco3)c2c1C | ? | i | i | nt | i | i
CC(C)COC(=O)c1cc(-c2ccc(/C=N/n3cnnc3)o2)ccc1Cl | 22.4µM | i | nt | i | nt | i
CCC(C)NC(=O)COC(=O)c1csc2c1CCCC2 (configuration not stated) | i | i | i | 3.5µM | i | i
Cc1ccccc1NC(=O)N1CCCC(c2nc(-c3ccc(C(C)C)cc3)no2)C1 (configuration not stated) | i | 12.6µM | nt | ? | nt | i
CCCCN1CC(COCc2ccccc2)Oc2cccc(OCCN3C(=O)[C@@H]4[C@H](C3=O)C3C=C[C@H]4C3)c2S1(=O)=O (some centres not stated) | nt | 10µM | i | i | i | i
COc1ccc(C(c2c(O)cc(C)n(Cc3ccco3)c2=O)N2CCN(c3ccccc3)CC2)cc1 (configuration not stated) | 3.2µM | nt | i | ? | i | i
COc1ccc(C)cc1S(=O)(=O)N1CCN(C(=O)c2ncoc2-c2ccc(F)cc2)CC1 | i | ? | i | ? | i | i
Cc1ccc(-c2nn[nH]n2)cc1 | i | i | nt | i | nt | i
COc1ccc(N2C(=O)CC(N(CCc3ccccc3)C(=O)/C=C/C(=O)O)C2=O)cc1 (configuration not stated) | ? | i | i | i | i | i
COc1cc(/C=C/c2ccc3cccc(O)c3n2)ccc1O | i | 11µM | ? | i | ? | i
CN(C(=O)CN1CCN(c2ccc([N+](=O)[O-])cn2)CC1)c1ccccc1 | i | ? | ? | i | i | nt
